We go through 21 molecules from PubChem BioAssay AID651650 (Sanford-Burnham Center for Chemical Genomics, 2012).

The assay deals with Neuropilin-1 (Homo sapiens) (UniProt O14786). Kind of assay: NRP-1 b1b2 CendR peptide binding inhibitors, dose response, biochemical, FP and AlphaScreen panel (AID 651650). Particulars: NRP-1 b1b2 / RPARPAR peptide binding, FP or AlphaScreen; run 1, at 100 µM (top of the series). Background: Bead proximity is the source of the signal in Alpha formats.
Sequence of Neuropilin-1 (Homo sapiens) (O14786 whole entry, looked up): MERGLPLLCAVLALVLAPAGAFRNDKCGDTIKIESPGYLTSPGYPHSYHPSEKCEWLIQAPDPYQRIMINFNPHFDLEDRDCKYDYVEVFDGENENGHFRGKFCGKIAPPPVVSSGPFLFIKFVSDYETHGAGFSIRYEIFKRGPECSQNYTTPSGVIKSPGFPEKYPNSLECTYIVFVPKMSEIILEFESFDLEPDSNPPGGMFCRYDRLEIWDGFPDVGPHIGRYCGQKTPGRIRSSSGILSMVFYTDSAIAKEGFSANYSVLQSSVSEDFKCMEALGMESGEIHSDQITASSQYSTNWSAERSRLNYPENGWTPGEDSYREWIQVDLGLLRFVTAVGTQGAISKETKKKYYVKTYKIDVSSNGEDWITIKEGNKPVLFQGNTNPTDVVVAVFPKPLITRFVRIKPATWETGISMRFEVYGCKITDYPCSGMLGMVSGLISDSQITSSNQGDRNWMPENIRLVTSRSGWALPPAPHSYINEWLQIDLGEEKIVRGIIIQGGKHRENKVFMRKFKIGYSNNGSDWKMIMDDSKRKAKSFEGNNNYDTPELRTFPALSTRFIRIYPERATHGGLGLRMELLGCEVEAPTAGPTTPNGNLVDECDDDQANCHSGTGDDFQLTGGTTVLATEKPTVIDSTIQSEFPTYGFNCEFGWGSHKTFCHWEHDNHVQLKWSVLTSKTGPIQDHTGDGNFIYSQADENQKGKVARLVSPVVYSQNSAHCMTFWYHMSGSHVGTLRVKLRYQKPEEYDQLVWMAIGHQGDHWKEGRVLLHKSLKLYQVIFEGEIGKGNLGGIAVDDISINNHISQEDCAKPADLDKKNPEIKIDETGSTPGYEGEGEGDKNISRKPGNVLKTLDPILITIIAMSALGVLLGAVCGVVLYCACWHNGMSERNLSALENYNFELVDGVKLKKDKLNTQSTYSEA

Consider `CCCCn1nnnc1C(c1cc2ccccc2o1)N(C)Cc1ccc(Cl)c(Cl)c1` (stereo unspecified), for which the inhibition (commonly the change of the read-out against control, counted positive when it falls) was 104%. For the molecule `CCOc1cc(C(=O)NCCN2CCOCC2)cc(OCC)c1OCC`, the inhibition was determined as 23.9%. To `Cc1cc2c(cc1C)NC(c1nc3ccccc3[nH]1)C1=C(CC(C)(C)CC1=O)N2` (stereo unspecified) belongs 20.6%; to `COc1ccc(-c2csc(NC(CO)c3nc4ccccc4n3CCCO)n2)cc1` (stereo unspecified), 41.5%.

On to `CC(=O)Oc1cc2c(c3ccccc13)CCC2=O`, for which the inhibition was 23.4%. For the molecule `O=c1oc(Nc2ccccc2F)nc2ccccc12`, the inhibition was 25.1%. The figure for `CC(=NN(Cc1ccccc1)c1ccccc1)c1ccccc1` is 87.9%.

As for `CC(=O)Nc1cccc(-c2csc(NCc3ccccc3)n2)c1`, the inhibition stood at 26.4%. Take `COC(=O)c1ccn(C(=O)c2ccc(Cl)cc2)n1`: the inhibition came out at 39.2%. In the case of `CCN(Cc1ccncc1)C(=O)c1cc(COc2ccc(F)cc2F)on1`, the inhibition is 18.1%.

For the molecule `O=C(Cn1cccc1C(=O)c1ccccc1)NCCC1=CCCCC1`, the inhibition was 94.3%. For `Cc1cc2cc(CNC(=O)c3ccc(S(=O)(=O)N4CCOCC4)cc3)ccc2n1C`, the inhibition came to 18.3%. The figure for `CC(=O)C(C(c1ccccc1)N1CCCc2ccccc21)N1CCOCC1` (stereo unspecified) is 54%; for `O=C1CCN(Cc2ccccc2)S(=O)(=O)c2ccccc21` it is 54%; for `COc1ccc(N=C2C(=Nc3ccc(OC)cc3)N(c3ccc(N(C)C)cc3)C(=S)N2c2ccc(OC)cc2)cc1` it is 50.6%. The figure for `Cc1ccc(S(=O)(=O)N2[C@@H](c3ccc(Cl)cc3)C(C(=O)OC(C)(C)C)=CC[C@H]2c2ccc(Cl)c(Cl)c2)cc1` is 72.6%. Take `COc1cc(C(=O)Nc2cc3c(cc2N2CCCCC2)n(C)c(=O)n3C)cc(OC)c1OC`: the inhibition is 57.1%. To `COCc1cccc(-c2csc(C(C)(O)c3ccccc3)n2)c1` (stereo unspecified) belongs 25.6%. For `Cc1ccccc1OCC1Cc2c(nc(N)c(C#N)c2N)O1` (stereo unspecified), the inhibition is -18.4%.

On to `Cc1ccc(-n2c(-c3ccco3)nc3c(cnn3-c3ccc(C)cc3)c2=O)cc1`, for which the inhibition is 50.3%. To `COC(=O)C1N[C@@H]([C@@H](NC(=O)COc2ccccc2)C(=O)NCc2ccccc2)SC1(C)C` (stereo partly specified) belongs 18.2%.
